These results are taken from PubChem BioAssay (NCI).

Common to all, as to assay: NCI-60 one-dose screen, 48 h (100 = growth as untreated, 0 = no growth, -100 = all killed)
What all share (conditions): 10 µM unless noted

Assay [1] concerns NCI-H23 lung.
Assay [2] relates to NCI-H226 lung.
Assay [3] has as its system NCI-H322M lung.
The subject of assay [4] is HOP-62 NSCLC.
The subject of assay [5] is NCI-H460 lung.
In assay [6] the test system is HOP-92 NSCLC.
Assay [7] deals with NCI-H522 lung.
For assay [8], the system named is A549/ATCC NSCLC.
The subject of assay [9] is 786-0 renal.
For assay [10], the system named is COLO 205 colon.
Assay [11] concerns DU-145 prostate.
The test system of assay [12] is K-562 leukemia.
Assay [13] relates to MALME-3M melanoma.
Assay [14] relates to MDA-MB-231 breast.
Assay [15] relates to RXF 393 renal.
The subject of assay [16] is SF-268 CNS.
The subject of assay [17] is SF-295 CNS.
The test system of assay [18] is SF-539 CNS.
Assay [19] relates to UACC-257 melanoma.
Assay [20] concerns M14 melanoma.

The panel holds about 83,000 compounds, 20% with a hit somewhere; the sample as a whole holds those more often.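 A percent growth of 40 corresponds to 60% growth inhibition; 0 means no net growth; -100 means all cells died. Active threshold: below 10.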 Unmarked numbers belong to inactive results. Calls of active or inactive are those of the source.

On to `CCCCCSB(SCCCCC)c1ccccc1`, for which the growth in assay [1] is 99.9%; in [2], 102%; in assay [3], 103%; in assay [4], 90%; in assay [5] it was 112%; in assay [6], 105%. Further, the growth is 88.3% in [7]; 92.4% in assay [8]; 103% in [9]; 106% in assay [10]; 108% in assay [11]; 112% in [12]. Also, the growth in assay [13] was 101%; in assay [14] it was 105%; in assay [15], 109%; in assay [16] it was 98.2%; in assay [17], 105%; in [18], 106%. The growth in assay [19] was 94.4%; in [20], 102%.

Turning to `C=CC(C)(O)CC/C=C(\CO)C(=O)OC1C(C)OC(O[C@](C)(C=C)CC/C=C(\CO)C(=O)O[C@H]2C[C@@]3(C(=O)OC4OC(CO)C(O)C(O)C4OC4OC(C)C(OC5OC(CO)C(O)C5O)C(OC5OC(CO)C(O)C(O)C5O)C4O)C(CC2(C)C)C2=CCC4[C@@]5(C)CC[C@H](OC6OC(COC7OC(C)C(O)C(O)C7OC7OCC(O)C(O)C7O)C(O)C(O)C6NC(C)=O)C(C)(C)C5CC[C@@]4(C)[C@]2(C)C[C@H]3O)C(O)C1O` (stereo not given in full), the growth in assay [1] was 11.9%; in [2] it was 2.06% (active); in assay [3], -78.4% (active); in [4], -66.9% (active); in assay [5], 57.8%; in assay [6], -46.2% (active). Moreover, the growth in assay [7] is -58.8% (active); in [8], -37.5% (active); in [9], -77.5% (active); in [10], -69.3% (active); in [11] it was -91.2% (active); in assay [12], 22.8%. The growth in assay [13] is -56.2% (active); in assay [14], -29.8% (active); in assay [15], -31.3% (active); in assay [16] it was -53.4% (active); in assay [17] it was -59.4% (active); in [18], 6.98% (active). For the same compound, the figures for the growth in assay [19] and in assay [20] were -53.5% (active) and -34.1% (active), respectively.

Take `CCOC(=O)c1c(NC(=O)c2ccc(C(C)(C)C)cc2)sc2cc(O)ccc12`: the growth in [1] is 89.8%; in [2], 87.9%; in assay [3], 87.1%; in assay [4], 95.8%; in assay [5], 98.1%; in assay [6], 96.8%. The growth in assay [7] was 96.1%; in [8], 91.9%; in assay [9], -92% (active); in [10], 110%; in assay [11], 97.7%; in assay [12], 43.4%. Also, the growth is 98.7% in assay [13]; 110% in assay [14]; 115% in [15]; 102% in assay [16]; 105% in assay [17]; 90.9% in assay [18]. The growth is 97.3% in assay [19] and 86.6% in [20].

With `Cn1cc(-c2csc(-c3cn(C)c4ccc(Br)cc34)n2)c2cnccc21`, the growth is -28.7% (active) in assay [1]; 102% in assay [2]; -32.6% (active) in [3]; -79% (active) in assay [4]; -76.4% (active) in assay [5]; -90.9% (active) in [6]. Also, the growth in assay [7] is -67.5% (active); in assay [8] it was -75.1% (active); in [9] it was -92.4% (active); in [10], -77.8% (active); in assay [11], -88.6% (active); in assay [12], -67% (active). The growth in [13] is -91.3% (active); in assay [14] it was -84.7% (active); in assay [15], -87.2% (active); in assay [16] it was -73.8% (active); in assay [17] it was -78.2% (active); in assay [18], -93.1% (active). The figures for the growth in [19] and in assay [20] were -23.2% (active) and -80.4% (active), respectively.

Consider `Cc1cccc(-n2c(C)nc3ccc(N4CCCNC4=O)cc3c2=O)c1`, for which the growth in assay [1] was 98.5%; in assay [2] it was 96.5%; in assay [3] it was 103%; in [4], 101%; in assay [5], 112%; in [6], 95.1%. For the same compound, the growth in assay [7] was 96.4%; in assay [8], 102%; in [9] it was 102%; in assay [10], 105%; in assay [11], 109%; in assay [12], 102%. The growth was 102% in assay [13]; 106% in assay [14]; 116% in assay [15]; 105% in assay [16]; 101% in [17]; 91.9% in [18]. Moreover, the growth in assay [19] is 105%; in assay [20], 102%.

As to `CO[C@H](C(=O)[C@@H](O)[C@@H](C)O)[C@@H]1Cc2cc3cc(O[C@H]4C[C@@H](O[C@H]5C[C@@H](O)[C@H](O)C(C)O5)[C@H](O)C(C)O4)c(C)c(O)c3c(O)c2C(=O)[C@H]1O[C@H]1C[C@@H](O[C@H]2C[C@@H](O[C@H]3C[C@@H](OC)[C@H](O)C(C)O3)[C@@H](O)C(C)O2)C(O)(O)C(C)O1` (stereo not given in full), the growth in [1] was 7.35% (active); in assay [2], -20.8% (active); in [3], 9.68% (active); in [4] it was -3.61% (active); in assay [5], 9.9% (active); in [6] it was 9.37% (active). Further, the growth in assay [7] was -20.2% (active); in assay [8], 3.64% (active); in [9], 11.2%; in [10] it was -80% (active); in assay [11], 19.5%; in [12] it was 12.1%. Further, the growth was -36.8% (active) in assay [13]; 5.02% (active) in assay [14]; -57.9% (active) in [15]; 26.3% in assay [16]; 12.4% in assay [17]; -0.417% (active) in [18]. For the same compound, the growth was -20.5% (active) in assay [19] and 11.1% in [20].

Regarding `O=C(CCCCNC(=O)c1cc(=O)c(O)co1)Nc1ccccc1`, the growth was 86.2% in assay [1]; 102% in assay [2]; 102% in assay [3]; 118% in [4]; 99.5% in [5]; 59.1% in [6]. The growth in assay [7] is -5.93% (active); in assay [8] it was 104%; in [9], 101%; in assay [10], 67.7%; in assay [11], 104%; in assay [12], 13.3%. In addition, the growth is 43% in [13]; 99% in assay [14]; 55.5% in assay [15]; 91% in [16]; 102% in assay [17]; 92.5% in assay [18]. Besides, the growth in [19] is 88.7%; in assay [20], 81.5%.
